Only some compounds are listed: those with a hit (about 3.2% of all), similar ones and a draw of the others.
bovine MsrA act: bovine methionine sulfoxide reductase A activation; purified bovine MsrA, absorbance read-out; 360,000 compounds, 0.3% hits; activation, % at 10.6 µM; in the data active = activation above about 7.5%;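 note: 0% = vehicle and 100% = reference activator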
DAGLB inhibitor: diacylglycerol lipase beta (human) inhibition; Q8NCG7; HEK293T DAGLB membrane lysate, EnzChek fluorogenic substrate; inhibition, % at 5.17 µM; 340,000 compounds, 0.059% hits; AID 504411; in the data active = inhibition above about 34%;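 note: 0% = enzyme with vehicle and 100% = wells lacking enzyme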
Target sequence (Q8NCG7 whole entry, looked up): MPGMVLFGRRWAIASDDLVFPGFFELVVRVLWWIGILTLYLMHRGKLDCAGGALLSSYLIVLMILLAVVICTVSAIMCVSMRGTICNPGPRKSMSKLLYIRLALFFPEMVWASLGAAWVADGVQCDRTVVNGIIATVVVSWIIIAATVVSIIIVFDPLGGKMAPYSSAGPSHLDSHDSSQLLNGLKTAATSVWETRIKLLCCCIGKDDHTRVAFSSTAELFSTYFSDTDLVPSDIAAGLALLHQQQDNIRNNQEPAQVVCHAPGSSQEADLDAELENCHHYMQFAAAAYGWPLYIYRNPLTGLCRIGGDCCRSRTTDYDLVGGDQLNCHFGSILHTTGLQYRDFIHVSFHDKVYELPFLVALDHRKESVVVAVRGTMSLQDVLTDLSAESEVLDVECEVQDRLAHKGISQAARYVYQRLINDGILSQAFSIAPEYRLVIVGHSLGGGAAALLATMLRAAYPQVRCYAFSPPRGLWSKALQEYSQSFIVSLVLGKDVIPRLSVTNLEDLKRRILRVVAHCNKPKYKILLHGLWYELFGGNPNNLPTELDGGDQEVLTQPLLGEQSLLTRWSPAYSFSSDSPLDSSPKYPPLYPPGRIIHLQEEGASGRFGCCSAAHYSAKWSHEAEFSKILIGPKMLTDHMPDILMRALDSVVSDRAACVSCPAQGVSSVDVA
rCAG binder-1: binds r(CAG) RNA repeats. inhibition, % at 3 µM. r(CAG) RNA repeat, TO-PRO-1 dye displacement fluorescence. 370,000 compounds, 1.3% hits;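 active = inhibition above the plate cutoff, the mean of all test compounds on that plate plus 3 SD, cut at about 35% in these data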;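 note: 0% = DMSO alone and 100% = 100 µM mitoxantrone as full dye displacement; higher means more dye released from RNA so lower well fluorescence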
DSG3 Ab inh: blocks pemphigus antibody binding to human desmoglein-3; P32926; DSG3-coupled beads, scFv-anti-DSG3-GFP binding, flow cytometry; stronger effect = lower value; binding (percent of control), % at 10 µM; 310,000 compounds, 0.48% hits;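 active = binding more than 3 SD below its plate's average and above zero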
MsrA inh: inhibits bovine methionine sulfoxide reductase A; inhibition, % at 15.5 µM; purified bovine MsrA, absorbance read-out; AID 651718; 360,000 compounds, 0.75% hits; in the data active = inhibition above about 4.5%;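 note: 0% = vehicle wells with enzyme and 100% = reference inhibitor wells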
NadD inh: inhibitors of Staphylococcus aureus NadD; inhibition, % at 20 µM; 360,000 compounds, 0.78% hits; purified NadD enzyme, colorimetric absorbance read-out; in the data active = inhibition above about 26%
rCAG bind conf: r(CAG) RNA repeat binding, confirmation; inhibition, % at 3 µM; AID 652065; 4,300 compounds, 70% hits; shares compounds with rCAG binder-1; TO-PRO-1 dye displacement fluorescence;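 active = inhibition above a per-plate cutoff, the mean inhibition of sample wells plus 3 SD, cut at about 35% in these data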;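 note: loss of TO-PRO-1 fluorescence as compound displaces dye from 1x1 AA loop RNA; 0% = DMSO only wells and 100% = 100 µM mitoxantrone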
dCAG dye counter: counter-screen for rCAG RNA binders: DNA CAG dye complex inhibitors; d(CAG) DNA oligo TO-PRO-1 dye displacement, fluorescence; 4,300 compounds, 94% hits; inhibition, % at 3 µM; shares compounds with rCAG binder-1;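 active = inhibition above its plate's cutoff, the mean test-well inhibition plus 3 SD, cut at about 4.8% in these data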;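 note: 0% = DNA dye mix with DMSO and 100% = 100 µM mitoxantrone; hits displace the dye from DNA and so lower well fluorescence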
dCAG dye DR: disrupts DNA CAG TO-PRO-1 complex in dose response; shares compounds with rCAG binder-1; 250 compounds, 20% hits; IC50, µM; DNA CAG/GTC duplex TO-PRO-1 dye displacement fluorescence; AID 686960; in the data active = IC50 below about 10 µM
dCAG DNA bind: DNA CAG dye complex inhibition, late stage dose response; shares compounds with rCAG binder-1; d(CAG) DNA duplex TO-PRO-1 dye displacement, fluorescence; IC50, µM; 30 compounds, 80% hits
rCAG binder-2: molecules binding r(CAG) RNA repeats, late stage dose response; shares compounds with rCAG binder-1; r(CAG) RNA TO-PRO-1 dye displacement, fluorescence; IC50, µM; 30 compounds, 100% hits; AID 720651
An asterisk follows results filed as active; i = inactive; x = no result shown. Unless noted, the rule behind the calls is not given here.

SMILES	bovine MsrA act	DAGLB inhibitor	rCAG binder-1	DSG3 Ab inh	MsrA inh	NadD inh	rCAG bind conf	dCAG dye counter	others
CCOC(=O)/C(C#N)=N/Nc1ccc(S(=O)(=O)N2CCc3ccccc32)cc1	-3	5	40*	96	2	10	42*	15*
Cn1c(NC(=O)/C=C/c2c(F)cccc2Cl)cc(=O)n(C)c1=O	-5	x	-1	106	0	-7	x	x
Cc1cc(C)cc(NC(=S)N(Cc2ccc(Cl)cc2)Cc2ccc(C(=O)O)cc2)c1	-2	6	49*	103	1	9	65*	29*
COc1ccncc1-c1csc(C(O)c2ccccc2)n1 (stereo unspecified)	-3	x	0	x	0	-5	x	x
Cc1ccc(F)cc1C(=O)N1CCCC(c2cc(C(=O)NCc3ccc(F)cc3)no2)C1 (stereo unspecified)	-4	x	2	x	1	-1	x	x
COc1cc(/C=C/C(=O)O)ccc1OS(=O)(=O)c1c(C)c(C)cc(C)c1C	-6	2	56*	102	1	-1	56*	16*
CCc1nc2c(OCCOc3ccccc3)cccn2c1N(C)C(=O)c1ccc(C)cc1	1	x	1	x	0	4	x	x
Cc1ccc(NC(=S)N(Cc2ccc(Br)cc2)Cc2ccc(C(=O)O)cc2)cc1C	-3	8	54*	101	0	7	71*	31*	dCAG dye DR=i;dCAG DNA bind=4.6*;rCAG binder-2=2*
CCn1nc(NS(=O)(=O)c2ccccc2)c2cc3cc(C)ccc3nc21	-2	5	24	x	2	3	x	x
COc1ccc(OC)c(C2C(C(=O)c3cc4ccccc4o3)=C(O)C(=O)N2c2cc(C)on2)c1 (stereo unspecified)	-5	7	38*	107	3	16	42*	12*
Cn1c(CO)cnc1SCC(=O)c1ccc(F)cc1	-5	-3	-1	93	1	-6	x	x
CN(Cc1ccccc1)C(=O)c1ccc(Cc2cn(C)c3ccccc23)nc1	-6	x	1	x	1	3	x	x
COc1ccc(/C=c2\sc3nc(-c4ccccc4)c(-c4ccccc4)n3c2=O)cc1OC	0	-1	11	100	-1	10	x	x
C/C(=N\NC(=O)c1ccccc1O)C1C(=O)c2ccccc2C1=O	-6	24	72*	105	3	3	64*	18*
CCN1CCN(CC(O)COC(c2ccccc2)c2ccccc2C)CC1 (stereo unspecified)	0	2	-8	101	-1	-12	x	x
Cc1noc(NS(=O)(=O)c2ccc(N/C=C\C(=O)c3ccc4c(c3)OCO4)cc2)c1C	-10	5	44*	97	3	4	43*	14*
Cc1ccc2c(c1)c(N=Nc1cccc(C(=O)O)c1)c(O)n2C	-12	4	38*	100	1	2	56*	12*	dCAG dye DR=i
Cc1oc(-c2ccccc2)cc1C(=O)Nc1cccc(/C=C\C(=O)O)c1	-4	2	41*	96	1	2	29	5.7*
O=C(N[C@H](Cc1ccccc1)C(=O)NCc1ccccn1)[C@H]1O[C@@H](n2ccc(=O)[nH]c2=O)[C@H](O)[C@@H]1O	x	x	0	x	-1	x	x	x
COc1ccc(Cl)cc1-n1c(=S)sc2c(=O)[nH]c(SCC(=O)NCC3CCCO3)nc21 (stereo unspecified)	-5	3	41*	105	4	4	31	6.6*
Cc1[nH][nH]c(=O)c1C(c1ccc(-c2ccc(F)cc2)o1)c1c(C)[nH][nH]c1=O	3	4	14	89	3	5	x	x
CC(C)NC(=O)c1cc(-c2ccc(Br)cc2)on1	-5	-1	-3	96	0	-7	x	x
O=C(O)CN1C(=O)/C(=C\c2ccccc2OCc2ccc(Cl)cc2)SC1=S	-3	9	74*	91	2	5	84*	47*
O=C(O)CSc1nc(SCc2ccccc2Cl)nc2c1CCCC2	-6	3	42*	x	-1	5	36*	11*	dCAG dye DR=>30
CCCS(=O)(=O)NC(=O)C1(C)CCCN(C(=O)c2ccc3ccccc3c2)C1 (stereo unspecified)	-4	x	7	x	0	1	x	x
SMILES	bovine MsrA act	DAGLB inhibitor	rCAG binder-1	DSG3 Ab inh	MsrA inh	NadD inh	rCAG bind conf	dCAG dye counter	others
O=C(O)c1cccc(NN=C2c3ccccc3-c3ccccc32)c1	-4	9	87*	81	2	-2	81*	47*
COc1ccccc1NS(=O)(=O)c1ccc(N/N=C/C=C/c2ccccc2[N+](=O)[O-])c([N+](=O)[O-])c1	-12	8	6	88	-2	26	x	x
N#C/C(=C/c1ccc(F)cc1)S(=O)(=O)c1ccccc1	0	0	4	119	-1	-6	x	x
N#Cc1c(N2C(=O)Nc3ccccc3N2O)sc2c1CCCCCC2	-5	15	45*	113	1	7	34	11*
CSc1ccccc1NC(=O)Nc1cccc(Cl)c1	-2	-3	7	96	-1	2	x	x
C/C(=N/NC(=O)c1sc(NS(=O)(=O)c2ccccc2)nc1C)c1ccc(F)cc1	-6	7	84*	100	2	-1	49*	15*
Cc1ccccc1N1CCN(S(=O)(=O)c2nnc(NC(=O)c3ccco3)s2)CC1	0	17	43*	99	2	14	72*	26*	dCAG dye DR=i
NNC(=S)Nc1cccc(-c2n[nH]c(=S)o2)c1	-8	3	51*	106	2	-1	18	6.8*
COC(=O)[C@]12C[C@H](CC(=O)N3CCN(C(=O)c4ccco4)CC3)C(=O)N(Cc3ccco3)C1=C[C@H](C1CCCC1)O[C@@H]2C	x	x	3	x	x	x	x	x
CC1(C)CC[C@]2(C(=O)O[C@@H]3OC(CO)[C@@H](O)[C@H](O)[C@H]3O)CC[C@]3(C)C(=CCC4[C@@]5(C)CC[C@H](O[C@@H]6OC(C(=O)O)[C@@H](O)[C@H](O)[C@H]6O)C(C)(C)C5CC[C@]43C)[C@@H]2C1 (stereo partly specified)	-2	-1	46*	109	1	18	45*	12*	dCAG dye DR=>30
Cc1nonc1C1CCCN1Cc1cn[nH]c1-c1ccc2c(c1)OCO2 (stereo unspecified)	-2	1	-3	x	1	-4	x	x
CCc1c(C)sc(NC(=O)c2cc(-c3ccc(OC)c(OC)c3)on2)c1C#N	-1	0	3	81	-1	0	x	x
COP(=O)(O)C(Cc1ccccc1)NC(=O)OCc1ccccc1 (stereo unspecified)	x	x	3	x	x	x	x	x
COc1cc(/C=N/NC(=S)N/N=C/c2cc(OC)c(OC)c(OC)c2)cc(OC)c1OC	-1	1	11	119	1	4	x	x
O=C(CN1C(=O)NC2(CCCCCC2)C1=O)Nc1ccc(OC(F)(F)F)cc1	-3	1	0	100	1	-1	x	x
O=C(CC1C[C@H](C(=O)N2CCOCC2)[C@@]2(CCC3CCCC3)c3[nH]c4ccccc4c3CCN2C1=O)NCCCn1ccnc1 (stereo partly specified)	-2	0	35*	103	3	10	2	2

High-throughput results as filed in PubChem.
